Inconclusive results are not listed. Active and inactive are the calls of the source. Calls follow the shape of the dose curve; as a rule, active = well fitted curve in the direction sought with a large enough effect; inconclusive = small, poorly fitted or top-dose-only effect, or another doubt; inactive = no such curve, though single readings can be large; an effect the other way counts as inactive or inconclusive.
How the values were obtained:
[1] = qHTS of pediatric cancer cell lines to identify multiple opportunities for drug repurposing: Primary screen for NB1643 cells (AID 1347099); also: nearly all actives have a fitted effect of over 50% in size; also: potency is read from the fitted curve at half-maximal effect
How it was run: (§1)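 Plated cells (500-1,000 per well, growth media) were allowed to settle for 5 hours, treated with compound dilutions for 48 hours, then lysed with CellTiter-Glo for 15 min at room temperature before luminescence reading.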

[2] = qHTS of pediatric cancer cell lines to identify multiple opportunities for drug repurposing: Primary screen for LAN-5 cells (AID 1347100); also: potency is read from the fitted curve at half-maximal effect
How it was run: (§2)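 Cells (500-1,000/well) in growth media were settled 5 h at 37 degrees C, then given compounds for 48 h. Viability was read as CellTiter-Glo luminescence. Primary runs used MIPE at 11 points (0.78 nM-46 µM) and NPC at 8 points (0.59 nM-46 µM); follow-ups used 11 points.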

[3] = qHTS of pediatric cancer cell lines to identify multiple opportunities for drug repurposing: Primary screen for Rh18 cells (AID 1347102); also: nearly all actives have a fitted effect of over 65% in size; also: potency is read from the fitted curve at half-maximal effect
How it was run: as §2

[4] = qHTS of pediatric cancer cell lines to identify multiple opportunities for drug repurposing: Primary screen for OHS-50 cells (AID 1347103); also: nearly all actives have a fitted effect of over 40% in size; also: potency is read from the fitted curve at half-maximal effect
How it was run: (§3)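 Cells (500-1,000/well) rested 5 h, then received compounds for 48 h; metabolically active cells were measured by CellTiter-Glo luminescence. Final concentrations spanned up to 46 µM (MIPE, 11-point) or 0.59 nM-46 µM (NPC, 8-point) in primary screens, 11-point in follow-ups.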

[5] = qHTS of pediatric cancer cell lines to identify multiple opportunities for drug repurposing: Primary screen for control Hh wild type fibroblast cells (AID 1347106);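 also: series mostly up to about 46 µM; a drop in luminescence marks cytotoxicity and a rise apparent proliferation; nearly all actives have a fitted effect of over 55% in size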
How it was run: as §2

[6] = qHTS of pediatric cancer cell lines to identify multiple opportunities for drug repurposing: Primary screen for Rh41 cells (AID 1347108); also: nearly all actives have a fitted effect of over 70% in size; also: potency is read from the fitted curve at half-maximal effect
How it was run: as §1

[7] = qHTS of pediatric cancer cell lines to identify multiple opportunities for drug repurposing: Primary screen for MG 63 (6-TG R) cells (AID 1347105); also: nearly all actives have a fitted effect of over 50% in size; also: potency is read from the fitted curve at half-maximal effect
How it was run: as §1

[8] = qHTS of pediatric cancer cell lines to identify multiple opportunities for drug repurposing: Confirmatory screen for NB1643 cells (AID 1347109); also: nearly all actives have a fitted effect of over 45% in size
How it was run: as §2

[9] = qHTS of pediatric cancer cell lines to identify multiple opportunities for drug repurposing: Confirmatory screen for BT-12 cells (AID 1347112); also: nearly all actives have a fitted effect of over 55% in size; also: potency is read from the fitted curve at half-maximal effect
How it was run: as §2

[10] = qHTS of pediatric cancer cell lines to identify multiple opportunities for drug repurposing: Confirmatory screen for DAOY cells (AID 1347114); also: nearly all actives have a fitted effect of over 65% in size; also: potency is read from the fitted curve at half-maximal effect
How it was run: (§4)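 Viability measured as metabolically active cells via CellTiter-Glo luminescence following 48 hours of compound exposure, 11-point dilutions in confirmatory testing. 500-1,000 cells/well plated 5 hours before dosing; controls were DMSO and 2.3 µM bortezomib.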

[11] = qHTS of pediatric cancer cell lines to identify multiple opportunities for drug repurposing: Confirmatory screen for NB-EBc1 cells (AID 1347115);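 also: cells exposed to compound for 48 h before the viability read; nearly all actives have a fitted effect of over 45% in size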; also: potency is read from the fitted curve at half-maximal effect
How it was run: as §2

[12] = qHTS of pediatric cancer cell lines to identify multiple opportunities for drug repurposing: Confirmatory screen for BT-37 cells (AID 1347117); also: nearly all actives have a fitted effect of over 55% in size; also: potency is read from the fitted curve at half-maximal effect
How it was run: as §2

[13] = qHTS of pediatric cancer cell lines to identify multiple opportunities for drug repurposing: Confirmatory screen for TC32 cells (AID 1347118);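 also: cells exposed to compound for 48 h before the read; nearly all actives have a fitted effect of over 65% in size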; also: potency is read from the fitted curve at half-maximal effect
How it was run: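 qHTS, TC32, 48 h drug treatment, CellTiter-Glo luminescence as a proxy for metabolically active cells; primary top concentration 46 µM (MIPE 11-pt, NPC 8-pt); confirmatory 11-pt.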

[14] = qHTS of pediatric cancer cell lines to identify multiple opportunities for drug repurposing: Primary screen for RD cells (AID 1347104); also: nearly all actives have a fitted effect of over 55% in size; also: potency is read from the fitted curve at half-maximal effect
How it was run: as §1

[15] = qHTS of pediatric cancer cell lines to identify multiple opportunities for drug repurposing: Primary screen for Rh30 cells (AID 1347107); also: nearly all actives have a fitted effect of over 75% in size; also: potency is read from the fitted curve at half-maximal effect
How it was run: as §2

[16] = qHTS of pediatric cancer cell lines to identify multiple opportunities for drug repurposing: Primary screen for BT-12 cells (AID 1347101); also: nearly all actives have a fitted effect of over 25% in size; also: potency is read from the fitted curve at half-maximal effect
How it was run: as §3

[17] = qHTS of pediatric cancer cell lines to identify multiple opportunities for drug repurposing: Confirmatory screen for A673 cells (AID 1347110);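 also: cells exposed to compound for 48 h before the viability read; nearly all actives have a fitted effect of over 65% in size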; also: potency is read from the fitted curve at half-maximal effect
How it was run: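 qHTS titration format: primary MIPE 0.78 nM-46 µM (11 pts), NPC 0.59 nM-46 µM; confirmation 11 pts. 48 h, CTG luminescence.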

[18] = qHTS of pediatric cancer cell lines to identify multiple opportunities for drug repurposing: Confirmatory screen for SK-N-MC cells (AID 1347111);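 also: cells exposed to compound for 48 h before the readout; nearly all actives have a fitted effect of over 70% in size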; also: potency is read from the fitted curve at half-maximal effect
How it was run: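 Metabolically active cells were quantified by ATP-dependent luminescence (CellTiter-Glo, 15 min at room temperature) following 48 h treatment. Cells had been plated at 500-1,000 per well and settled for 5 h beforehand.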

[19] = qHTS of pediatric cancer cell lines to identify multiple opportunities for drug repurposing: Confirmatory screen for LAN-5 cells (AID 1347113); also: nearly all actives have a fitted effect of over 65% in size
How it was run: as §2

[20] = qHTS of pediatric cancer cell lines to identify multiple opportunities for drug repurposing: Confirmatory screen for SJ-GBM2 cells (AID 1347116); also: nearly all actives have a fitted effect of over 60% in size
How it was run: as §4

Measured: Potency

O=C1NC(=O)C(=Cc2ccc(-c3ccc(F)cc3O)o2)S1
inactive: [1] | [2] | [3] | [5] | [6]
active: [4] 1.72 µM

COc1ccc(-c2cc3nccn3c(Nc3ncccc3C(N)=O)n2)cc1OC
active: [1] 2.35 µM | [2] 1.48 µM | [4] 1.93 µM | [6] 2.35 µM
inactive: [3] | [7]

OCCn1cc(-c2ccc3c(c2)CCC3=NO)c(-c2ccncc2)n1
active: [1] 11.8 µM
not listed: [5] | [14] | [15] | [16] | [17] | [18] | [19] | [20]
inactive: all other assays above

CC1(C)[C@H]2CC[C@]3(C)[C@@H](C(=O)C=C4[C@@H]5C[C@@](C)(C(=O)O)CC[C@]5(C)CC[C@]43C)[C@@]2(C)CC[C@@H]1O
inactive: [1] | [2] | [3] | [14] | [7] | [5] | [15] | [6]

CCCCC(C=O)NC(=O)C(CC(C)C)NC(=O)OCc1ccccc1 (stereo not drawn)
inactive: [2] | [3] | [7] | [5]
active: [1] 26.4 µM

CCOc1ccccc1N=Nc1c(C)[nH]n(-c2nc(-c3ccccc3)cs2)c1=O
active: [1] 1.18 µM
inactive: [16] | [3] | [5]

CC1=C(CC(=O)O)c2cc(F)ccc2C1=Cc1ccc(S(C)=O)cc1 (stereo not drawn)
active: [1] 7.43 µM | [2] 26.4 µM
inactive: [15] | [8] | [17] | [18] | [9] | [19] | [10] | [11] | [12] | [13]

CCCCOCCOc1nc(-c2ccc(C(=O)O)c(F)c2)sc1C
active: [4] 0.485 µM
inactive: [1] | [2] | [14] | [5]

Cc1cc(CS(=O)(=O)c2ccccc2)cc(OCc2ccc(CN3CCC[C@H]3CO)cc2)c1
inactive: [2] | [5] | [8] | [11] | [20]
active: [1] 14.8 µM | [14] 5.9 µM | [6] 11.8 µM

CNC1CCC(N(Cc2cccc(-c3ccncc3)c2)C(=O)c2sc3ccccc3c2Cl)CC1 (stereo not drawn)
active: [1] 20.9 µM | [3] 23.5 µM | [4] 19.3 µM | [14] 18.7 µM | [7] 29.6 µM
inactive: [5]

CN(C)CCOc1ccc(-c2nc(-c3ccc4c(c3)CCC4=NO)c(-c3ccncc3)[nH]2)cc1
active: [1] 20.9 µM | [16] 27.3 µM | [3] 23.5 µM | [14] 18.7 µM | [15] 18.7 µM | [6] 23.5 µM

CNc1nc(Nc2ccc(C(=O)N3CCOCC3)cc2OC)ncc1Cl
inactive: [16] | [3] | [14] | [5] | [6]
active: [1] 4.69 µM

CNC(=O)[C@H](CC1=CN=C2C=CCC=C12)NC(=O)[C@@H](CC(=O)NO)CC(C)C
active: [1] 0.0662 µM | [16] 0.344 µM | [4] 1.37 µM | [14] 1.18 µM | [7] 9.35 µM | [17] 14.7 µM | [9] 2.61 µM | [12] 0.827 µM
inactive: [3] | [5] | [15]

O=C1NC(=O)C(c2cnc3ccccn23)=C1c1cn2c3c(cccc13)CN(C(=O)N1CCOCC1)CC2
active: [1] 20.9 µM | [2] 2.96 µM | [7] 0.469 µM | [18] 14.7 µM | [11] 2.93 µM | [12] 16.5 µM | [13] 4.65 µM
inactive: [5]

CON(C)C(=O)N1N=C(c2cc(F)ccc2F)S[C@]1(CCCN)c1ccccc1
active: [16] 15.3 µM | [4] 0.001 µM | [17] 0.0104 µM | [18] 0.0093 µM | [12] 0.0074 µM | [13] 0.0117 µM
inactive: [1] | [5] | [15]

COc1ccc(-c2oc3c(CC=C(C)C)c(O)cc(O)c3c(=O)c2O)cc1
active: [1] 14.8 µM | [14] 37.2 µM | [6] 18.7 µM
inactive: [16] | [3] | [5]

O=C(CC12CC3CC(CC(C3)C1)C2)Nc1cccc2nc(NCCNCCO)ccc12
inactive: [3] | [6] | [8] | [19] | [11]
active: [1] 13.2 µM | [4] 27.3 µM | [14] 33.2 µM | [7] 14.8 µM | [18] 23.3 µM | [13] 18.5 µM

Cc1nn(Cc2ccccc2Cl)c(C)c1CN(C)CC(O)COc1ccc(Cl)cc1 (stereo not drawn)
inactive: [5] | [11] | [20]
active: [1] 14.8 µM | [2] 20.9 µM | [4] 24.3 µM | [14] 33.2 µM | [6] 18.7 µM | [10] 23.3 µM

From PubChem BioAssay (NCATS)
